# In PubChem BioAssay (NCATS):
# Several values for one entry are separate records, joined by “and”; a condition that tells them apart may be missing. Equal values may be shown once. Records with an inconclusive call do not appear. Activity calls are given as the source filed them. The call rests on the fitted dose curve; in most records, active means well fitted curve in the direction sought with a large enough effect; inconclusive means small, poorly fitted or top-dose-only effect, or another doubt; inactive means no such curve, though single readings can be large; an effect the other way counts as inactive or inconclusive.
# Columns and labels:
# [1] = Viability qHTS for spleen associated tyrosine kinase inhibitor (SYKi) drug resistant MV4-11 cells (AID 1963824); further: nearly all actives have a fitted effect of over 35% in size
# How it was run: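 CellTiter-Glo luminescence, read 10 min after reagent addition, reports viability after a 72 hr compound exposure. Cells are an MV4-11 line made resistant to SYK inhibition, seeded at 500 per well onto compound-containing plates.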
# [2] = Cellular viability qHTS for adrenocortical cancer (ACC) cell line SW-13 (AID 1963989); settings: SW-13 ACC cells viability, CellTiter-Glo, 48 h; activity (max response): active compounds read low; further: nearly all actives have a fitted effect of over 65% in size;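 on activity (max response): cells grown in serum-free medium with ITS supplement; on the % scale 0 is the no-effect control and ±100 the full control effect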
# How it was run: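 SW-13 cells in ITS-supplemented serum-free DMEM were plated overnight, then exposed for 48 h at 37C to compound titrations (up to 46 uM final). Viability was read by CellTiter-Glo luminescence; four-parameter logistic fits gave IC50 and efficacy.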
# Potency means the concentration at half of the fitted maximal effect.
Structure (SMILES),"viability, % of control [1]",activity (max response) [2],Potency [1],Potency [2]
N[C@@H](Cc1ccc(O)cc1)C(=O)O,81.6% [at 9.25 µM] (inactive),7.19% (inactive),–,–
CC(=O)OCC1=C(C(=O)O)N2C(=O)[C@@H](NC(=O)CSc3ccncc3)[C@H]2SC1,–,10.5% (inactive),inactive,–
CC(C)(C)C[C@H]1N[C@@H](C(=O)NC2CCC(O)CC2)[C@H](c2cccc(Cl)c2F)[C@@]12C(=O)Nc1cc(Cl)ccc12 (stereo partly drawn),–,–,6.61 µM (active),25.1 µM (active)
CCOC(=O)NNc1nncc2ccccc12,–,4.25% (inactive),inactive,–
Nc1nnnn1-c1ccccc1,–,1.62% (inactive),inactive,–
CC1=C(C(=O)O)N2C(=O)[C@@H](NC(=O)[C@H](N)c3ccccc3)[C@H]2SC1,–,10% (inactive),inactive,–
CC(C)(C)CC(C)(C)c1ccc(OCCOCC[N+](C)(C)Cc2ccccc2)cc1,–,–,2.37 µM (active) and 1.46 µM (active),5.17 µM (active)
CN[C@@H]1[C@@H](O)[C@@H](O[C@@H]2[C@@H](O)[C@H](O[C@H]3O[C@H](CN)[C@@H](O)[C@H](O)[C@H]3O)[C@@H](N)C[C@H]2NC(=O)C(O)CN)OC[C@]1(C)O (stereo partly drawn),–,-3.06% (inactive),inactive,–
CCCCNc1c(C(=O)OCC)c(C)nc2c1cnn2CC,–,-16.9% (inactive),inactive,–
CN1CCC(=C2c3ccccc3Sc3ccccc32)CC1,–,–,16.8 µM (active),23.1 µM (active)
Cc1cc(-c2cnn3c(NCC4CC(C)(O)C4)cc(Oc4cccnc4)nc23)ccc1C(=O)NC1CC1 (stereo not drawn),–,-6.44% (inactive),0.118 µM (active),–
CCOC(=O)[C@H]1O[C@@H]1C(=O)N[C@@H](CC(C)C)C(=O)NCCC(C)C,–,-2.38% (inactive),5.9 µM (active),–
CCCC[C@@H](C=O)NC(=O)[C@H](CC(C)C)NC(=O)OCc1ccccc1,–,-4.14% (inactive),18.6 µM (active),–
O=C(NO)C1(CS(=O)(=O)c2ccc(Oc3ccc(Cl)cc3)cc2)CCOCC1,–,–,16.6 µM (active),25.1 µM (active)
Cc1ccc(NC(=O)Nc2nnc(Sc3ncnc4cc(OCCCN5CCOCC5)ccc34)s2)cc1,–,-9.58% (inactive),0.0166 µM (active),–
CN[C@@H](C)C(=O)N[C@H](C(=O)N1CCC[C@H]1C(=O)Nc1sc(-c2ncco2)nc1-c1ccccc1)C1CCCCC1,–,-5.71% (inactive),0.59 µM (active),–
CC(C)n1cc(-c2ccc3c(c2)N(C)CC3)c2c(NS(=O)(=O)c3ccn(C)n3)ccnc21,–,9.47% (inactive),18.6 µM (active),–
COc1cc(S(C)(=O)=O)ccc1Nc1nc2ccc(-c3ccc(NC(=O)[C@H](C)c4ccc(F)cc4)cc3)cn2n1,–,-19.6% (inactive),0.468 µM (active),–
Cc1ccc(NC(=O)NCc2ccc3c(c2)CN(C2CCC(=O)NC2=O)C3=O)cc1Cl (stereo not drawn),–,–,0.0013 µM (active),0.0089 µM (active)
